The list is not random: actives were taken first. Their share in the collection is about 2.9%.
GRK2 aptamer HTS – compounds blocking aptamer binding on GRK2 – biochemical, human GRK2, bead flow cytometry, HTS, primary screen; FAM-aptamer displacement from GRK2; AID 488847, 2010; 0.59% of 330,000 active; Beta-adrenergic receptor kinase 1 (Homo sapiens), P25098; inhibition of aptamer binding, % at 10 µM;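 active = inhibition of aptamer binding above 40%, roughly 3 SD of noise, on plates passing a quality check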;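 also: median bead fluorescence of bound FAM aptamer so fluorescent compounds give negative values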
MEKK2wt PB1 HTS – modulators of MEK5 binding to wildtype MEKK2, primary screen, biochemical, multiplex bead flow cytometry, Alexa488-MEK5; Alexa488-MEK5 binding to MEKK2 WT; actives lie on both sides; binding response (% of control), % at 10 µM; 1.1% of 290,000 active; Mitogen-activated protein kinase kinase kinase 2 (Homo sapiens), Q9Y2U5; in the data active = binding response below about 67% or above about 130%
MEKK3 PB1 HTS – modulators of MEKK3-MEK5 PB1 binding, primary screen, biochemical, wildtype MEKK3, multiplex bead flow cytometry, Alexa488-MEK5; Mitogen-activated protein kinase kinase kinase 3 (Homo sapiens), Q99759; 1.4% of 290,000 active; bead-based flow cytometry, Alexa488-MEK5 binding to MEKK3; actives lie on both sides; 0 = blocked by unlabeled MEK5, 100 = vehicle; binding response (% of control), % at 10 µM; AID 1529, 2009;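 active = binding response more than 3 SD above or below the average of its plate-row segment, actives on both sides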;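 also: Alexa488 bead fluorescence after subtracting the streptavidin-only scavenger bead signal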
MEKK2 mut-MEK5 – MEK5 binding signal on mutant MEKK2 PB1, primary screen, biochemical, multiplex bead flow cytometry, Alexa488-MEK5. percent response, % at 10 µM. AID 1530, 2009. Alexa488-MEK5 binding to MEKK2 mutant. 0.35% of 290,000 active; in the data active = percent response above about 24%, passing the limit was not always enough
B2AR ag – beta2AR agonists driving receptor internalization, primary screen, cell-based, FAP fluorogen, flow cytometry; Beta-2 adrenergic receptor (Homo sapiens), P07550; Am2.2-beta2AR cells; response, % (concentration not given with the values); 0.43% of 340,000 active; AID 504454, 2011;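 active = response above a set limit, near 3 SD of response in nonfluorescent compounds, cut at about 42% in these data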
Target sequence (P07550 whole entry, looked up): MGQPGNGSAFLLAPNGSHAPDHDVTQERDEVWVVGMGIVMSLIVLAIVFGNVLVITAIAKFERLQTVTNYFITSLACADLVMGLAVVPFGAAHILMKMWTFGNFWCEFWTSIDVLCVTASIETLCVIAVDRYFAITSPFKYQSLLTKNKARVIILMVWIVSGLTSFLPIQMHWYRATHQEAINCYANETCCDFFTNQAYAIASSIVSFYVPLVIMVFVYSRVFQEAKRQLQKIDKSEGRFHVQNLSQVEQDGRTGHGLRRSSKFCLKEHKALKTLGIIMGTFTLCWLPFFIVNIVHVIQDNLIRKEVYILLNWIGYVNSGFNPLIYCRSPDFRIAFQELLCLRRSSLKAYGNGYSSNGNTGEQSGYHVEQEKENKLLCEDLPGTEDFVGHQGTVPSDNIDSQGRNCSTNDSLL
MEKK2wt confirm – modulators of MEK5 binding to wildtype MEKK2, confirmation, biochemical, single concentration, multiplex bead flow cytometry; Alexa488-MEK5 binding to MEKK2 WT; actives lie on both sides; shares compounds with MEKK3 PB1 HTS; binding response (% of control), % at 10 µM; 2.4% of 5,900 active; AID 1892, 2009; in the data active = binding response below about 16% or above about 210%; inactive = in between
MEKK2mut confirm – mutant MEKK2 PB1-MEK5 binding signal retest – biochemical, single concentration, multiplex bead flow cytometry, confirmation. AID 1893, 2009. 2% of 5,900 active. Alexa488-MEK5 binding to MEKK2 mutant. shares compounds with MEKK3 PB1 HTS. percent response, % at 10 µM; in the data active = percent response mostly above about 71%, no sharp cut-off; inactive = mostly below about 38%;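 also: higher means compound restores mutant binding toward wildtype level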
MEKK3 confirm – MEKK3 wild-type PB1 binding to MEK5, inhibitors, confirmation, biochemical, bead multiplex flow cytometry, single concentration, wildtype | 1.8% of 5,900 active | shares compounds with MEKK3 PB1 HTS | binding response (% of control), % at 10 µM | Alexa488-MEK5 binding to MEKK3; active compounds read low | AID 1894, 2009;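 active = binding response below 72% of control, or above a set upper limit, though filed actives all read lower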;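 also: lower values mean stronger disruption of MEK5 binding to MEKK3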
Large screens that a line does not name were inactive (follow-up assays come after a bar, where shown); [ ] = dose if it differs, or a comment.

CCOC(=O)c1c(-c2ccccc2)csc1NC(=O)CCN1C(=O)c2ccccc2C1=O	none
CCN1CCc2c(sc(NC(=O)c3cc4ccccc4cc3OC)c2C(N)=O)C1	MEKK2wt PB1 HTS 149, MEKK2 mut-MEK5 26 | MEKK2wt confirm inactive | MEKK2mut confirm inactive | MEKK3 confirm inactive
Cc1nc2ccc(NC(=O)c3nn(CC(C)C)c(=O)c4ccccc34)cc2s1	MEKK3 PB1 HTS 148 | MEKK2wt confirm inactive | MEKK2mut confirm inactive | MEKK3 confirm inactive
Cc1ccc(-c2nc(CNC(=O)c3ccco3)cs2)cc1	none
CC12CCC(=O)N1C(C(=O)OCC(=O)Nc1ccc(S(N)(=O)=O)cc1)CS2 (configuration not stated)	MEKK2wt PB1 HTS 49[inhibitor] | MEKK2wt confirm inactive | MEKK2mut confirm inactive | MEKK3 confirm inactive
O=C(Cc1ccc([N+](=O)[O-])cc1)N/N=C/c1ccc([N+](=O)[O-])o1	none
CC(C)(C)C(=O)N1CCC2CC1c1cc(Cl)ccc12 (configuration not stated)	none (no result: GRK2 aptamer HTS, MEKK2wt PB1 HTS, MEKK3 PB1 HTS, MEKK2 mut-MEK5)
CC(NC(=S)Nc1ccc(S(=O)(=O)N2CCOCC2)cc1)C1CC2CCC1C2 (configuration not stated)	none
CCCOc1ccccc1C(=O)N(Cc1cccc(Br)c1)C1CCS(=O)(=O)C1 (configuration not stated)	none
Cc1ccc(C)c(CSC2=NCCN2S(=O)(=O)c2ccccc2)c1	none
CCOC(=O)/C(=N/Nc1ccccc1)Sc1nnnn1-c1ccc(C)cc1	MEKK3 PB1 HTS 129.0 | MEKK2wt confirm inactive | MEKK2mut confirm inactive | MEKK3 confirm inactive
CN(C)c1ccc(-c2sc(Nc3ccccc3)n[n+]2-c2ccc(F)cc2)cc1	none
COc1ccc(C(=O)C[n+]2ccccc2C)cc1	MEKK3 PB1 HTS 143.0 | MEKK2wt confirm inactive | MEKK2mut confirm inactive | MEKK3 confirm inactive
Cc1cc(N/N=C/c2cccc(Cl)c2)nc(NCc2ccccc2)n1	MEKK2wt PB1 HTS 149.0 | MEKK2wt confirm inactive | MEKK2mut confirm inactive | MEKK3 confirm inactive
Cc1cccc(NC(=O)c2ccc(NCCc3ccccc3)c([N+](=O)[O-])c2)c1	MEKK3 PB1 HTS 135.0 | MEKK2wt confirm inactive | MEKK2mut confirm inactive | MEKK3 confirm inactive
CSCCNC(=O)Nc1c(-c2c(Cl)cccc2Cl)noc1C	MEKK3 PB1 HTS 67.0[inhibitor] | MEKK2wt confirm inactive | MEKK2mut confirm inactive | MEKK3 confirm inactive
COc1ccc(C(=O)NC(=S)NNC(=O)c2cnccn2)cc1	none
O=C(Nc1ccc(Cl)c(Cl)c1)c1ccc(Cl)c(Cl)c1	MEKK2wt PB1 HTS 162.0, MEKK2 mut-MEK5 56.0 | MEKK2wt confirm inactive | MEKK2mut confirm inactive | MEKK3 confirm inactive
c1ccc(-n2nnc3c(N4CCOCC4)ncnc32)cc1	MEKK3 PB1 HTS 74.0[inhibitor] | MEKK2wt confirm inactive | MEKK2mut confirm inactive | MEKK3 confirm inactive
Cc1onc(-c2c(F)cccc2Cl)c1C(=O)Nc1nnc(C(F)(F)F)s1	none
OC(CNC1CCCCC1)COCCOc1ccc(Br)cc1 (configuration not stated)	none
CCOC(=O)C1=C(CC)Nc2ccccc2N=C1NC(=O)c1ccc(OC)c(S(=O)(=O)N2CCOCC2)c1	none (no result: GRK2 aptamer HTS, MEKK2wt PB1 HTS, MEKK3 PB1 HTS, MEKK2 mut-MEK5)
COc1ccc(-c2cc(C3CCNCC3)[nH]n2)cc1	MEKK2wt PB1 HTS 154.0 | MEKK2wt confirm inactive | MEKK2mut confirm inactive | MEKK3 confirm inactive
COc1cc(OC)cc(C(=O)Nc2ccccc2C(=O)NC2CC2)c1	none (no result: MEKK2wt PB1 HTS, MEKK3 PB1 HTS, MEKK2 mut-MEK5)
